Reference: PubChem BioAssay (NCI)
About 83,000 compounds went through this panel and 20% of them were active in at least one assay; those are over-represented in the sample as a whole.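 Method: cells in 96-well plates; compound added at one concentration; 48 h incubation; percent growth measured; values under 10 scored active.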 Active and inactive are the calls of the source.

How the values were obtained:
Assay in all cases: NCI-60 one-dose screen, 48 h (100 = growth as untreated, 0 = no growth, -100 = all killed)
Settings in all cases: 10 µM unless noted
HCT-15 colon = test system: HCT-15 colon
HT29 colon = test system: HT29 colon
SNB-75 CNS = test system: SNB-75 CNS
SNB-19 CNS = test system: SNB-19 CNS
U251 CNS = test system: U251 CNS
PC-3 prostate = test system: PC-3 prostate
SK-MEL-5 melanoma = test system: SK-MEL-5 melanoma
UACC-62 melanoma = test system: UACC-62 melanoma
LOX IMVI melanoma = test system: LOX IMVI melanoma
SK-MEL-28 melanoma = test system: SK-MEL-28 melanoma

Measured: growth

COc1ccc(/C=N/NC(=O)Cn2c(-c3ccc(S(C)(=O)=O)cc3)nc3cc(Cl)ccc32)cc1
active: HT29 colon 3.57%
inactive: HCT-15 colon 17.5% | SNB-75 CNS 26.5% | SNB-19 CNS 21.6% | U251 CNS 10.4% | PC-3 prostate 18.4% | SK-MEL-5 melanoma 12.7% | UACC-62 melanoma 26.1% | LOX IMVI melanoma 30.8% | SK-MEL-28 melanoma 52.7%

CCn1nc(C#Cc2c(C)ccc3c(Nc4ccc(Cl)cc4)nccc23)c2c(N)ncnc21
active: HT29 colon 2.98% | SNB-75 CNS -8.46% | SNB-19 CNS 9% | SK-MEL-5 melanoma -43.9% | UACC-62 melanoma -4.21% | SK-MEL-28 melanoma 0.371%
inactive: HCT-15 colon 23.3% | U251 CNS 26% | PC-3 prostate 18.9% | LOX IMVI melanoma 11.3%

CCN(CC)CCOC(=O)Nc1ccccc1Cl
inactive: HCT-15 colon 102% | HT29 colon 80.4% | SNB-75 CNS 108% | SNB-19 CNS 99.4% | U251 CNS 99.3% | PC-3 prostate 71.7% | SK-MEL-5 melanoma 105% | UACC-62 melanoma 99.2% | LOX IMVI melanoma 101% | SK-MEL-28 melanoma 108%

N[C@@H]1CCC[C@H]1NCCCCN1C(=O)c2cccc3cccc(c23)C1=O
inactive: HCT-15 colon 81.8% | HT29 colon 33.8% | SNB-75 CNS 84.4% | SNB-19 CNS 85.5% | U251 CNS 59% | PC-3 prostate 61.6% | SK-MEL-5 melanoma 93.1% | UACC-62 melanoma 95.7% | LOX IMVI melanoma 24.4% | SK-MEL-28 melanoma 89.5%

N#Cc1c(NC(=O)c2ccc(Br)cc2)sc2c1CCCC2
active: SK-MEL-5 melanoma 9.6%
inactive: HCT-15 colon 22.2% | HT29 colon 15.8% | SNB-75 CNS 13.6% | SNB-19 CNS 38.5% | U251 CNS 31.2% | PC-3 prostate 28.9% | UACC-62 melanoma 29.1% | LOX IMVI melanoma 38.7% | SK-MEL-28 melanoma 59%

Nc1nc(N)c(-c2ccc(Cl)cc2)c(/C=C/c2ccc([N+](=O)[O-])cc2)n1
inactive: HCT-15 colon 66.3% | HT29 colon 63.8% | SNB-75 CNS 78.3% | SNB-19 CNS 75% | U251 CNS 82.9% | PC-3 prostate 32.4% | SK-MEL-5 melanoma 79.6% | UACC-62 melanoma 83.1% | LOX IMVI melanoma 60.6% | SK-MEL-28 melanoma 95.7%

C#CC[C@H](N)C(=O)O
inactive: HCT-15 colon 100% [20 µM] | HT29 colon 98.7% [20 µM] | SNB-75 CNS 68% [20 µM] | SNB-19 CNS 93.1% [20 µM] | U251 CNS 100% [20 µM] | PC-3 prostate 102% [20 µM] | SK-MEL-5 melanoma 102% [20 µM] | UACC-62 melanoma 95.4% [20 µM] | LOX IMVI melanoma 94.7% [20 µM] | SK-MEL-28 melanoma 110% [20 µM]

COC(=O)[C@]12CC[C@@H](C)[C@H](C)[C@@H]1C1=CC[C@@H]3[C@@]4(C)C(C=O)=C[C@@](C)(CO)C4=CC[C@@]3(C)[C@]1(C)CC2
active: HCT-15 colon 9.41%
inactive: HT29 colon 14.5% | SNB-75 CNS 62.6% | SNB-19 CNS 39.4% | U251 CNS 23.4% | PC-3 prostate 16.2% | SK-MEL-5 melanoma 35.2% | UACC-62 melanoma 42.9% | LOX IMVI melanoma 26.1% | SK-MEL-28 melanoma 26.9%

OC(c1cccc(OCc2ccccc2)c1)c1nnc(-c2ccccc2)o1 (stereo not given)
inactive: HCT-15 colon 90% | HT29 colon 116% | SNB-75 CNS 94.2% | SNB-19 CNS 99.4% | U251 CNS 96.7% | PC-3 prostate 81% | SK-MEL-5 melanoma 66.4% | UACC-62 melanoma 61.7% | LOX IMVI melanoma 84.9% | SK-MEL-28 melanoma 108%

O=C(CC12CC3CC(CC(C3)C1)C2)NCCOCCOCCOCCNC(=O)c1cc2c(o1)C(=O)c1ccccc1C2=O
active: HCT-15 colon -78.5% | HT29 colon 1.17% | SNB-75 CNS -98.9% | SNB-19 CNS -0.887% | U251 CNS -19.6% | SK-MEL-5 melanoma -98.4% | UACC-62 melanoma -94.6% | LOX IMVI melanoma -52.4% | SK-MEL-28 melanoma -58.5%
inactive: PC-3 prostate 13.1%

O=C(Nc1cccc2[nH]c(C(F)(F)F)nc12)c1cc(Cl)ccc1Cl
active: SK-MEL-5 melanoma -47.5%
inactive: HCT-15 colon 29.2% | HT29 colon 52.1% | SNB-75 CNS 75.6% | SNB-19 CNS 32.3% | U251 CNS 15.8% | PC-3 prostate 15.5% | UACC-62 melanoma 20.5% | LOX IMVI melanoma 38.1% | SK-MEL-28 melanoma 44.3%

COc1cccc(-c2nc3sccn3c2-c2ccnc(NCCNS(=O)(=O)c3c(Cl)cccc3Cl)c2)c1
inactive: HCT-15 colon 47.3% | HT29 colon 47.3% | SNB-75 CNS 42.8% | SNB-19 CNS 77% | U251 CNS 70.1% | PC-3 prostate 41.2% | SK-MEL-5 melanoma 26% | UACC-62 melanoma 28.6% | LOX IMVI melanoma 58.6% | SK-MEL-28 melanoma 90.4%

O=C1Nc2ccc(Cl)cc2/C1=N/N=C/c1c[nH]c2ccccc12
inactive: HCT-15 colon 66.9% | HT29 colon 86.9% | SNB-75 CNS 58.1% | SNB-19 CNS 86.3% | U251 CNS 70.9% | PC-3 prostate 93.8% | SK-MEL-5 melanoma 87.7% | UACC-62 melanoma 43.1% | LOX IMVI melanoma 74% | SK-MEL-28 melanoma 102%

COc1cc(C2CC(c3ccc(Nc4nc(Nc5ccc(F)cc5)nc(Nc5ccc(Cl)cc5)n4)cc3)=NN2C(C)=O)cc(OC)c1OC (stereo not given)
inactive: HCT-15 colon 65.7% | HT29 colon 46.3% | SNB-75 CNS 54.7% | SNB-19 CNS 74.5% | U251 CNS 62.6% | PC-3 prostate 32.6% | SK-MEL-5 melanoma 60.1% | UACC-62 melanoma 62% | LOX IMVI melanoma 82.8% | SK-MEL-28 melanoma 88.7%

Cl.Fc1c[c-]c(-c2ccccn2)c(F)c1.[Pt].c1ccc(P(c2ccccc2)C([PH+](c2ccccc2)c2ccccc2)[PH+](c2ccccc2)c2ccccc2)cc1
inactive: HCT-15 colon 56.1% | HT29 colon 11.8% | SNB-19 CNS 27.1% | U251 CNS 16.4% | UACC-62 melanoma 23.2% | LOX IMVI melanoma 11.7% | SK-MEL-28 melanoma 34.4%
active: SNB-75 CNS 7.77% | PC-3 prostate 7.49% | SK-MEL-5 melanoma -91%

Cc1nc2ccc(C(=O)NCc3cc(C(=O)O)c(C)o3)cc2nc1C
inactive: HCT-15 colon 105% | HT29 colon 95.6% | SNB-75 CNS 79.4% | SNB-19 CNS 101% | U251 CNS 96.8% | PC-3 prostate 90% | SK-MEL-5 melanoma 105% | UACC-62 melanoma 94.8% | LOX IMVI melanoma 94.3% | SK-MEL-28 melanoma 103%

N#Cc1c(N)n2c(nc1=Nc1ccc(Cl)cc1)sc1cc(Cl)ccc12
inactive: HCT-15 colon 96.2% | HT29 colon 33.4% | SNB-75 CNS 21.1% | SNB-19 CNS 75.5% | U251 CNS 71% | PC-3 prostate 62.5% | SK-MEL-5 melanoma 61.1% | UACC-62 melanoma 63.4% | LOX IMVI melanoma 79.7% | SK-MEL-28 melanoma 57.6%

O=C(/C=C/C12c3ccccc3C(c3ccccc31)C1C(=O)N(c3ccc(Cl)cc3)C(=O)C12)c1ccccn1 (stereo not given)
active: HCT-15 colon -35% | HT29 colon 1.52% | SNB-75 CNS -18.7% | SNB-19 CNS -71.9% | U251 CNS -48.3% | PC-3 prostate -19.8% | SK-MEL-5 melanoma -83.5% | UACC-62 melanoma -44.6% | LOX IMVI melanoma -89.4% | SK-MEL-28 melanoma -12.4%

C=C(Cl)COC(=O)C(C)(C)O
inactive: HCT-15 colon 102% | HT29 colon 92.8% | SNB-75 CNS 84.6% | SNB-19 CNS 105% | U251 CNS 100% | PC-3 prostate 92.8% | SK-MEL-5 melanoma 106% | UACC-62 melanoma 111% | LOX IMVI melanoma 94.8% | SK-MEL-28 melanoma 97.7%

N=C(N)c1ccc(-c2ccc(-c3ccc(Cl)c(Cl)c3)o2)nc1
inactive: HCT-15 colon 17.2% | SNB-75 CNS 97.8% | PC-3 prostate 64.5% | SK-MEL-5 melanoma 92.4% | UACC-62 melanoma 103% | SK-MEL-28 melanoma 99.6%
active: HT29 colon -39.8% | SNB-19 CNS 6.96% | U251 CNS -57.1% | LOX IMVI melanoma -74.7%

CSc1ncc(C)c(Nc2ccc(Cl)cc2)n1
inactive: HCT-15 colon 99.3% | HT29 colon 96.4% | SNB-75 CNS 90.4% | SNB-19 CNS 105% | U251 CNS 93% | PC-3 prostate 87.6% | SK-MEL-5 melanoma 110% | UACC-62 melanoma 99.4% | LOX IMVI melanoma 107% | SK-MEL-28 melanoma 114%

CC1(C)N=C(N)N=C(N)N1c1ccc(Cl)c(Cl)c1
inactive: HCT-15 colon 30.6% | HT29 colon 36.2% | SNB-75 CNS 71.2% | SNB-19 CNS 40.3% | U251 CNS 30.1% | PC-3 prostate 38.3% | SK-MEL-5 melanoma 25.2% | UACC-62 melanoma 27.4% | LOX IMVI melanoma 18.8% | SK-MEL-28 melanoma 78.6%

CC(C)c1ccc(C(=O)OC(=O)c2ccc(C(C)C)cc2)cc1
inactive: HCT-15 colon 95.1% | HT29 colon 112% | SNB-75 CNS 88.6% | SNB-19 CNS 107% | U251 CNS 91.2% | PC-3 prostate 86.8% | SK-MEL-5 melanoma 116% | UACC-62 melanoma 99.4% | LOX IMVI melanoma 91.5% | SK-MEL-28 melanoma 115%

O=C1Nc2ccccc2SC1c1ccccc1Cl (stereo not given)
inactive: HCT-15 colon 110% | HT29 colon 46% | SNB-75 CNS 34.5% | SNB-19 CNS 111% | U251 CNS 112% | PC-3 prostate 92.8% | SK-MEL-5 melanoma 106% | UACC-62 melanoma 101% | LOX IMVI melanoma 107% | SK-MEL-28 melanoma 104%

COc1cc(/C=C/c2nc(Nc3ccc(S(=O)(=O)Nc4cc(C)on4)cc3)c3ccccc3n2)ccc1O
inactive: HCT-15 colon 31.8% | HT29 colon 85.4% | SNB-75 CNS 59.7% | SNB-19 CNS 64.3% | U251 CNS 61.4% | PC-3 prostate 80.4% | SK-MEL-5 melanoma 52.6% | UACC-62 melanoma 46.6% | LOX IMVI melanoma 59.5% | SK-MEL-28 melanoma 74%

Cc1ccc(/C=C(\C#N)n2nnc3cc(Cl)c(Cl)cc32)cc1
inactive: HCT-15 colon 11.7% | HT29 colon 12.3% | SNB-19 CNS 17.7% | PC-3 prostate 12.8% | SK-MEL-5 melanoma 14% | UACC-62 melanoma 26.1% | SK-MEL-28 melanoma 41.3%
active: SNB-75 CNS -24.6% | U251 CNS 7.49% | LOX IMVI melanoma -13.4%

COc1ccc(-c2cc(-c3cc(OC)ccc3O)[nH]c(=O)c2C#N)cc1
inactive: HCT-15 colon 60.2% | HT29 colon 28.4% | SNB-75 CNS 58.9% | SNB-19 CNS 65.4% | U251 CNS 22.5% | PC-3 prostate 52% | SK-MEL-5 melanoma 31.4% | UACC-62 melanoma 41.4% | LOX IMVI melanoma 40.5% | SK-MEL-28 melanoma 67.5%
